Screening data: PubChem BioAssay, National Center for Advancing Translational Sciences (NCATS)
The sample as a whole holds a higher share of hits than the screen did.
Pf Dd2 growth: Plasmodium falciparum Dd2 growth inhibition; P. falciparum Dd2 growth, SYBR Green, 72 h; Potency, µM (top dose mostly 28.9 µM), usual class: inhibitors; 120,000 tested, 4.3% active; AID 1347417; active = well fitted inhibition curve with a large enough effect; note: nearly all actives have a fitted effect of over 65% in size
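Readout: SYBR Green fluorescence, 485 nm excitation, 535 nm emission, after ~16 h lysis at 37C. Before that, Dd2-infected red cells (2.5% hematocrit) grew 72 h with compound, 29 uM top final concentration.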
Large screens that a line does not name were inactive.

Cc1ccccc1SC1CCN(c2cc(C3CC(O)C3)ncn2)CC1 (stereo not drawn)	none
CN(C)C(=O)N1Cc2ccccc2OC2(CCN(C(=O)CCCNC(N)=O)CC2)C1	none
COCC(=O)NC[C@H]1C[C@@H]2CCN1C[C@@H]2c1cc(-c2ccc3ccccc3c2)nn1C	none
CN(C)CCNC(=O)c1cc(-c2ccc(F)cc2)cc2ncn(C)c12	none
COc1ccc(Cl)cc1NC(=O)CCC1CCCN(c2ccc(C(F)(F)F)cn2)C1 (stereo not drawn)	none
COc1ccc(-c2c(C)c3ccc(O)c(CN4CCOCC4)c3oc2=O)cc1OC	none
CCOc1ccc(C(=O)Nc2c(C(=O)c3ccccc3)oc3ccccc23)cc1	none
COc1cccc(-c2nc3cc4c(cc3cc2CN2CCSCC2)OCO4)c1OC	Pf Dd2 growth 11µM
COc1ccccc1-n1c(/C=C/c2c(C)n(C)c3ccccc23)nc2ccccc2c1=O	Pf Dd2 growth 4µM
COc1cccc([C@@H]2CCN(Cc3[nH]c4ccccc4c3C)C[C@H]2O)c1	Pf Dd2 growth 0.89µM
CCNC(=O)c1n[nH]c2c1CN(C(=O)c1cc(F)cc(F)c1)CC2	none
COc1ccc(NC(=O)Nc2ccc(C)n(CC(=O)Nc3cccc(C)c3)c2=O)cc1	none
COc1cccc(NC(=O)CSc2nc3c([nH]c4ccccc43)c(=O)n2-c2ccccc2)c1	Pf Dd2 growth 5.6µM
COCCC1(NS(=O)(=O)N(C)C)CCN(S(C)(=O)=O)CC1	none
CCc1ccc2oc(-c3cccc(NC(=O)COc4ccccc4Cl)c3)nc2c1	none
COC(=O)c1ccccc1NC(=O)Cn1c(=O)nc(-c2ccccc2)c2cc(Cl)ccc21	none
COc1ccc(-c2noc([C@@H]3CCCN3C(=O)c3cc(C)cc(C)c3)n2)cc1	none
O[C@]12CCNC[C@H]1CN(Cc1cccc(N3CCOCC3)c1)CC2	none
Cc1cc(C(=O)N2CCC(c3nnc(Cn4ccnc4)n3C)CC2)on1	none
CCCc1ccc(S(=O)(=O)N2CCN(C3CCN(CCC(C)C)C3=O)CC2)cc1 (stereo not drawn)	Pf Dd2 growth 5.62µM
CC(=O)Oc1c(-c2ccc(NC(=O)c3ccco3)cc2)c(C2CC2)nn1-c1cccc(C)c1	none
COc1ccc(-c2c3c(nc4sc(C(=O)Nc5ccc(F)cc5)c(N)c24)CC(C)(C)CC3=O)cc1	Pf Dd2 growth 0.562µM
CCCn1cc(-c2ccncc2)cc1C(=O)NCc1ccc(OC)cc1	none
O=C(c1ccc(F)cc1)N1CCC2(CNc3ccccc3[S+](=O)([O-])N2)C1 (stereo not drawn)	none
O=C(C1CCCN(c2cnn(Cc3ccccc3)c(=O)c2)C1)N1CCN(C2CCCCC2)CC1 (stereo not drawn)	none
CCOc1ccccc1CNC(=O)c1ccc(Cn2c(SCc3ccccc3)nc3cccnc32)cc1	Pf Dd2 growth 11.2µM
O=C(NCc1cc2n(n1)CCNC2)c1cc2c(s1)CCCCC2	none
COC(=O)c1ccccc1NC(=O)c1cc2c(s1)-c1ccccc1OC2	none
Cc1ccc(-c2onc(C)c2C)cc1S(=O)(=O)NC1CCCCC1	none
COc1ccc(C(=O)NC[C@@H]2C=C(C)[C@H](CC(=O)N3CCOCC3)C[C@H]2C(C)C)cc1	none
COc1ccc(C(CNC(=O)c2ccc(C)cc2)N2CCOCC2)cc1 (stereo not drawn)	none
CCCCCOC(=O)c1ccc(Nc2nc(C(=O)OCC)nc3ccccc23)cc1	none
Cc1ccc2c(=O)cc(C(=O)Nc3ccc(S(=O)(=O)N4CCCC(C)C4)cc3)oc2c1C (stereo not drawn)	none
CCOC(=O)C1CCN(C(=O)Cn2ncc3c4ccccc4n(Cc4ccccc4F)c3c2=O)CC1	none
CCN1C(=O)CCc2cc(NC(=O)c3ccc(OC)cc3C)ccc21	none
CC(C)C[C@@H]1N[C@H](C(=O)NC2CCCC2)Cc2cn(Cc3nccn3C)c3cccc1c23	none
COCC[C@]1(O)CCN(C(=O)CCCc2cccs2)C[C@H]1C	none
COc1ccc(NC(=O)c2cc(C3CC3)nc3c2c(C)nn3-c2ccccc2)cc1OC	none
O=C(Nc1ccc(Cl)cc1)N1CCC2(CC1)CCN(Cc1cccs1)c1ccccc1O2	Pf Dd2 growth 1.4µM
CCCc1ccc(S(=O)(=O)N2CCN(C3CCN(CCOC)C3=O)CC2)cc1 (stereo not drawn)	none
N#Cc1cccc(NC(=O)CN2C(=O)NC3(CCOCC3)C2=O)c1	none
O=C(Cc1cccc(F)c1)NCCC1CCN(C(=O)Nc2ccccc2)CC1	none
O=C(NCCc1ccccc1)c1cnc2c(c1)N([S+](=O)([O-])c1cccnc1)CCC2	none
COc1ccc(C(C(=O)O)N2CCN(Cc3csc(C)n3)CC2)cc1C (stereo not drawn)	none
Cc1noc(C)c1CC(=O)NCCc1noc(-c2ccncc2)n1	none
CC1(C)[C@H](Cc2cc(CN3CCOCC3)on2)C[C@@H]1N	none
CCOc1ccc(C(=O)N2CCCC(n3cc(-c4nc(C5CC5)no4)nn3)C2)cc1 (stereo not drawn)	none
CC(C)(C)c1ccc(-c2cc(C[C@H]3CNCC[C@H]3CC(=O)O)no2)cc1	none
COc1ccc(CN2CCc3nc(C(=O)Nc4ccc(Cl)cc4)oc3CC2)cn1	Pf Dd2 growth 2.5µM
Cc1ccccc1N1Cc2c(NCC3CCCCC3)ncnc2N(C)CC1=O	none
CCCOC(=O)c1c(NC(=O)c2nc3ncccn3n2)sc(C(=O)OCC)c1C	Pf Dd2 growth 2.82µM
O=C1CCN(Cc2cccc(F)c2)CCCCCCN1	none
COCc1nncn1C1CCN(C(=O)c2cc(F)ccc2Cl)CC1	none
COc1ccccc1N1CCN(C(=O)Cn2cnc3sc(C)c(S(=O)(=O)N4CCC(C)CC4)c3c2=O)CC1	none
Cc1ccc(CN2C(=O)C3(c4ccccc42)N(c2ccc(C)c(Cl)c2)C(=O)CS3(=O)=O)cc1 (stereo not drawn)	none
Cc1ccc(NC2=C(c3ccc(C(F)(F)F)cc3)C(=O)c3ccccc32)cc1C	Pf Dd2 growth 0.79µM
CCc1noc(-c2cn(C3CCN(C(=O)c4cccc(C#N)c4)CC3)nn2)n1	none
COc1cccc([C@@H]2CCN(Cc3cn[nH]c3C(=O)O)C[C@H]2O)c1	none
O=C1CC2(CCN(C(=O)CCn3cc(Cl)cn3)C2)C(=O)N1 (stereo not drawn)	none
O=C(c1ccc2c(c1)N(Cc1cccc(F)c1)C(=O)c1ccccc1S2)N1CCOCC1	none
COc1ccc(Nc2cc(C(=O)NCc3ccccc3)c3ccccc3n2)c(OC)c1	none
Cc1nn2c(c1-c1ccccc1OCc1ccccc1)N(C(=O)Cc1ccc3c(c1)OCO3)CCC2	none
COCCC1(NC(=O)C2CCOCC2)CCN(C(=O)CCc2ccc(OC)cc2)CC1	none
FC(F)Oc1ccccc1CN(CC1CCN(C2CCCC2)CC1)CC1CCCO1 (stereo not drawn)	Pf Dd2 growth 7.1µM
COc1ccc(C(=O)c2cn(Cc3cccc(C)c3)c3cc4c(cc3c2=O)OCO4)cc1	none
O=C(NC1CCCC1)c1ccc2c(c1)N(Cc1c(F)cccc1Cl)C(=O)c1ccccc1S2	none
CC1(c2ccccc2)N(Cc2cccnc2)C(=O)OC12CCN(C(=O)Cc1cccc(F)c1)CC2 (stereo not drawn)	none
Cc1ccc2[nH]c(=O)c3cc(C(=O)NCCCN4CCC(C)CC4)sc3c2c1	Pf Dd2 growth 8.91µM
COc1cc2c(cc1-c1c(-c3ccccc3)ncn1CCCO)CCC2	Pf Dd2 growth 12.6µM
O=C(Cn1nc2n(c1=O)CCCCC2)N1CCN(c2ccc(F)cc2)CC1	none
CC(O)CN1CC2(CCC1=O)CCN(S(=O)(=O)N1CCCC1)CC2 (stereo not drawn)	none
O=S(=O)(Nc1ccc(Br)cc1F)c1ccc2nc(-c3ccccc3)[nH]c2c1	none
O=C(NCCc1ccccc1)c1ccc(CSc2nc3cccnc3n2Cc2ccccc2F)cc1	Pf Dd2 growth 8.91µM
Cc1ncoc1C(=O)N1CCCCCCn2c(nnc2-c2ccc(F)cc2)CC1	none
O=C(c1ccccc1)n1nc(-c2ccccc2)nc1NCc1ccc(F)cc1	none
